For one sequence, binding signal results are on record in paper PMC7862700, “An all-to-all approach to the identification of sequence-specific readers for epigenetic DNA modifications on cytosine”.

What all share (experiment): DAPPL (digital affinity profiling via proximity ligation, sequencing); 10 mM Tris-HCl pH 7.5, 50 mM NaCl, 1 mM DTT, 4% glycerol, room temperature, 30 min; GST-TFs on glutathione beads, 16-mer random dsDNA library, 0.1% formaldehyde crosslink after washing; high values mean tight binding
The target in one assay is T1, FEV (Homo sapiens, UniProt Q99581 1-238).
T1 sequence: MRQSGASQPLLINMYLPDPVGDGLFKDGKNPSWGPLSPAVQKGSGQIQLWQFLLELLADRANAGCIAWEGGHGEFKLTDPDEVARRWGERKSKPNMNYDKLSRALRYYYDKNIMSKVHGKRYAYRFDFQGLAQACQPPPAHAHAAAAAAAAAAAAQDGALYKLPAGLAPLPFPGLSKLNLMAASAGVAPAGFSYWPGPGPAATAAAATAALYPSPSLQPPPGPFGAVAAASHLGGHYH
The conditions noted are these: protein: recombinant; tags: N-terminal GST; dsDNA, one strand shown. Summed up: (§1)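 Pools were built from human transcription factors expressed in yeast as GST fusions, captured on glutathione beads and DNA-barcoded, along with a tag-only sample. Incubation with 200 nmole of a 16-mer random double-stranded DNA library lasted 30 min at room temperature in Tris/NaCl/DTT/glycerol buffer, and was followed by washing, 0.1% formaldehyde crosslinking, proximity ligation, PCR amplification and Illumina NextSeq500 sequencing. Binding signal is the quotient of each hexamer's read frequency for a factor and its frequency for the tag-only sample.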

The next assay deals with ETV5 (Homo sapiens, UniProt P41161 1-510). The conditions noted are these: protein: recombinant; tags: N-terminal GST; dsDNA, one strand shown. Summed up: as §1
For a further assay, the target named is HSF1 (Homo sapiens, UniProt Q00613 1-529). The following applies: protein: recombinant; tags: N-terminal GST; chain copies: 3; dsDNA, one strand shown. In a few lines: as §1
In a further assay the target is T2, SPIC (Homo sapiens, UniProt Q8N5J4 1-248).
T2 sequence: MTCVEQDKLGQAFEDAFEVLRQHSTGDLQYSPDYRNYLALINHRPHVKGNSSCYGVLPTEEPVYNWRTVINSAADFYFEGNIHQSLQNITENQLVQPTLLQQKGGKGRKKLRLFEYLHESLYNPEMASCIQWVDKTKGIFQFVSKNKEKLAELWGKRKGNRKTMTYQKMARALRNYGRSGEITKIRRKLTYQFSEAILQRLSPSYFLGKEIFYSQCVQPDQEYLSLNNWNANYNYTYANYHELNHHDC
The conditions noted are these: protein: recombinant; tags: N-terminal GST; dsDNA, one strand shown. Summed up:
as §1

The next assay concerns the target ELF4 (Homo sapiens, UniProt Q99607 1-663). The conditions noted are these: protein: recombinant; tags: N-terminal GST; dsDNA, one strand shown. In a few lines:
as §1

In a further assay the target is T3, ELK4 (Homo sapiens, UniProt P28324-2 1-405).
T3 sequence: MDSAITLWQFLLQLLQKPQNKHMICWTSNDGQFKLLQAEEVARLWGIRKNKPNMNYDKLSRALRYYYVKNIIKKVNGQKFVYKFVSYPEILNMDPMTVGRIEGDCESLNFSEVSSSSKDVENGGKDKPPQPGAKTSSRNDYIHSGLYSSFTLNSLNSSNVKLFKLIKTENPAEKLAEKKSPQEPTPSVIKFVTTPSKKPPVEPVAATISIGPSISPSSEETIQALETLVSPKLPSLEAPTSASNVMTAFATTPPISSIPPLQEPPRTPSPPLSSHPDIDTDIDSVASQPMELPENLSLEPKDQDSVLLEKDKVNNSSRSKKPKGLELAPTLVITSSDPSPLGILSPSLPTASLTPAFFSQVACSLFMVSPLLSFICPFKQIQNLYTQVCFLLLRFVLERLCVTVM
The following applies: protein: recombinant; tags: N-terminal GST; dsDNA, one strand shown. Summed up:
as §1

Another assay has as its target T4, ETV2 (Homo sapiens, UniProt O00321 1-342).
T4 sequence: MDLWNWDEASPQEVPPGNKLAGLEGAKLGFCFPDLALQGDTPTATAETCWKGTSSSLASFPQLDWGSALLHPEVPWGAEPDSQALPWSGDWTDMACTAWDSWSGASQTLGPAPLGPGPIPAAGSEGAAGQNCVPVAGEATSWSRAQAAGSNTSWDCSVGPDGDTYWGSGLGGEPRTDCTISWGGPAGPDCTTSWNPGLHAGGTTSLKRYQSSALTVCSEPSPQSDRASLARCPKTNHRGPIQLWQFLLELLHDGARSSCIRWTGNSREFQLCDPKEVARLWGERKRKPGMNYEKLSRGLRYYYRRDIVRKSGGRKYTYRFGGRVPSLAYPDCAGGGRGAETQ
The conditions noted are these: protein: recombinant; tags: N-terminal GST; dsDNA, one strand shown. In a few lines:
as §1

A further assay deals with T5, ELF3 (Homo sapiens, UniProt P78545 1-371).
T5 sequence: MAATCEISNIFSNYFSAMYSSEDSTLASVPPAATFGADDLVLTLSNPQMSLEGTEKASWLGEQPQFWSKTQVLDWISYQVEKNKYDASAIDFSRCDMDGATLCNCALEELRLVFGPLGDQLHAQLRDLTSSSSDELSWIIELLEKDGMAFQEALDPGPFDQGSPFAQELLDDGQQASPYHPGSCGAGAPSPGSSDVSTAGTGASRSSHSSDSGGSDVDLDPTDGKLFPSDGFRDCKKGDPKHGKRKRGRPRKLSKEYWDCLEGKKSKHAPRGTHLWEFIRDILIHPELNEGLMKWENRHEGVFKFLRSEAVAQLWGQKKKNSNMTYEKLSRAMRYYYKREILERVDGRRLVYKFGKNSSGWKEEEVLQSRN
The following applies: protein: recombinant; tags: N-terminal GST; dsDNA, one strand shown. Summed up:
as §1

Another assay deals with CRX (Homo sapiens, UniProt O43186 1-299). The following applies: protein: recombinant; tags: N-terminal GST; dsDNA, one strand shown. In a few lines:
as §1

For another assay, the target named is ETV1 (Homo sapiens, UniProt P50549 1-477). The conditions noted are these: protein: recombinant; tags: N-terminal GST; dsDNA, one strand shown. In a few lines: as §1
For the next assay, the target named is T6, ERF (Homo sapiens, UniProt P50548 1-548).
T6 sequence: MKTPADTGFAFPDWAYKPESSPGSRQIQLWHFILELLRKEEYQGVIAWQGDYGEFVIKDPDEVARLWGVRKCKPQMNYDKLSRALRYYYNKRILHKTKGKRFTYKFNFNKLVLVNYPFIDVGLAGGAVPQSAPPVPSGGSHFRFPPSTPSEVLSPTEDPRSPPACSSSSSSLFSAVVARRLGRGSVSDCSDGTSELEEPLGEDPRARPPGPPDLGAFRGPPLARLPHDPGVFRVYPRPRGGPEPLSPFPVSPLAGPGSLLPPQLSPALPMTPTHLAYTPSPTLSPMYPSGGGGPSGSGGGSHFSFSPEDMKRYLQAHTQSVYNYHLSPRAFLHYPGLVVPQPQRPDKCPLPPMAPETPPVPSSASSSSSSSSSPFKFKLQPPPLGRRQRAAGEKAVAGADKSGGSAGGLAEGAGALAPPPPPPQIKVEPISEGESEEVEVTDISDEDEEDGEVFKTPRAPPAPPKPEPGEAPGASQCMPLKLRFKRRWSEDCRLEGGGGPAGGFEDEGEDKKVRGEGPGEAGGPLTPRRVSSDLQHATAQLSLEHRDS
The following applies: protein: recombinant; tags: N-terminal GST; dsDNA, one strand shown. Summed up: as §1

In a further assay the target is T7, ETV3L (Homo sapiens, UniProt Q6ZN32 1-361).
T7 sequence: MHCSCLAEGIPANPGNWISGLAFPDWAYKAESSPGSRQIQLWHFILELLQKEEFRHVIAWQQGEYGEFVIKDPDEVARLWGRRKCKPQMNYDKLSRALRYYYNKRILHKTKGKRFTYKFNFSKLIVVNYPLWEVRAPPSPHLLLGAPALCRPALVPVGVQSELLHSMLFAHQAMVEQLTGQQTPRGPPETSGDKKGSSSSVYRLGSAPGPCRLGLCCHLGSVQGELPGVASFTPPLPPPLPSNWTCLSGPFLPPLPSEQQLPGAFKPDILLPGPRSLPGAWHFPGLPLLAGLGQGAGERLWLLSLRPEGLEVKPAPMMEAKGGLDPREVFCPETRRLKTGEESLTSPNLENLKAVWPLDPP
The following applies: protein: recombinant; tags: N-terminal GST; dsDNA, one strand shown. Summed up: as §1

A further assay concerns the target T8, ETS2 (Homo sapiens, UniProt P15036 1-469).
T8 sequence: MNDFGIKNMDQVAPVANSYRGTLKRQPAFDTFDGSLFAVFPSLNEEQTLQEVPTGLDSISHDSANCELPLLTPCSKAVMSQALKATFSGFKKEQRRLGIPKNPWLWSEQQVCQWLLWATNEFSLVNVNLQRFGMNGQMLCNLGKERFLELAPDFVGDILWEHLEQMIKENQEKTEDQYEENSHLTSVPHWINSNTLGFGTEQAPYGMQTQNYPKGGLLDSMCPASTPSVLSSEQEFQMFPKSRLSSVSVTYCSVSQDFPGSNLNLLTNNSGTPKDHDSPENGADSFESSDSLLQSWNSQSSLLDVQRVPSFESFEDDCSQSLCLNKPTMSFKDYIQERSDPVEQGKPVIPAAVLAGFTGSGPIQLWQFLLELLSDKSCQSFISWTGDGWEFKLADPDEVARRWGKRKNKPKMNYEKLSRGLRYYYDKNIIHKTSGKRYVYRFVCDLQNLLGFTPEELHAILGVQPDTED
The conditions noted are these: protein: recombinant; tags: N-terminal GST; dsDNA, one strand shown. In a few lines: as §1

The target of a further assay is T9, SPDEF (Homo sapiens, UniProt O95238 1-335).
T9 sequence: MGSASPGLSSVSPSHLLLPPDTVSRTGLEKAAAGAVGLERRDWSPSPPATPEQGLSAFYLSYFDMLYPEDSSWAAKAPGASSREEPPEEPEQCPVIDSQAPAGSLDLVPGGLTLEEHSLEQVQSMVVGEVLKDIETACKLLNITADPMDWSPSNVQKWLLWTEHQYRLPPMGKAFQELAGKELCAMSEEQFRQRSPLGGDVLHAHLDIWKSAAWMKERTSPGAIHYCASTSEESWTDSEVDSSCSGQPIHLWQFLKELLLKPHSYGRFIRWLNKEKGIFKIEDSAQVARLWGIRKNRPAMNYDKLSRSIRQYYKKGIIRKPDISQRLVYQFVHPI
The conditions noted are these: protein: recombinant; tags: N-terminal GST; dsDNA, one strand shown. In a few lines: as §1

Another assay has as its target T10, ETV7 (Homo sapiens, UniProt Q9Y603 1-341).
T10 sequence: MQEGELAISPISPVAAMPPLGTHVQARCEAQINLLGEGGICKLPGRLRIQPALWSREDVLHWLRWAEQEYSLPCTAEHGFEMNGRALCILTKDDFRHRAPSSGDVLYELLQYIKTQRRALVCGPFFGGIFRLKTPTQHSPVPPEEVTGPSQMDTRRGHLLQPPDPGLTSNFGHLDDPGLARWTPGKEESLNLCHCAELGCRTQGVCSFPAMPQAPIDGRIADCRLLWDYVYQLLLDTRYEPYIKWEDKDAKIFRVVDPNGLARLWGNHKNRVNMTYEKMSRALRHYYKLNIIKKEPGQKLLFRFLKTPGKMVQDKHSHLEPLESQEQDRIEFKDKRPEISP
The conditions noted are these: protein: recombinant; tags: N-terminal GST; dsDNA, one strand shown. Summed up: as §1

Another assay concerns the target T11, ELF5 (Homo sapiens, UniProt Q9UKW6-2 1-255).
T11 sequence: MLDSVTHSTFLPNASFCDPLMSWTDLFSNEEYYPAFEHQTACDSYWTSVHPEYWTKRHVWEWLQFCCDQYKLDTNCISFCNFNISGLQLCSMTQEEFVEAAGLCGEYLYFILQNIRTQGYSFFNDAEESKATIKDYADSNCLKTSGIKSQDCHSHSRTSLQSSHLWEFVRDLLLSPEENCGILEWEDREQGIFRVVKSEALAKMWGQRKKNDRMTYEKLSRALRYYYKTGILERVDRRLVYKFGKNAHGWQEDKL
The conditions noted are these: protein: recombinant; tags: N-terminal GST; dsDNA, one strand shown. In a few lines:
as §1

The next assay has as its target T12, ETV3 (Homo sapiens, UniProt P41162-2 1-143).
T12 sequence: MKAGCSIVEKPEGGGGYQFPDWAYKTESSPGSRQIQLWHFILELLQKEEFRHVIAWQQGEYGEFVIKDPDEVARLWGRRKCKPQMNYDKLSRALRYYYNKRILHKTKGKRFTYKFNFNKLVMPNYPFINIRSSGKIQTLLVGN
The following applies: protein: recombinant; tags: N-terminal GST; dsDNA, one strand shown. Summed up:
as §1

The target of the next assay is ETV6 (Homo sapiens, UniProt P41212 1-452). The conditions noted are these: protein: recombinant; tags: N-terminal GST; dsDNA, one strand shown. In a few lines: as §1
Chain of ETV6 (P41212 whole entry): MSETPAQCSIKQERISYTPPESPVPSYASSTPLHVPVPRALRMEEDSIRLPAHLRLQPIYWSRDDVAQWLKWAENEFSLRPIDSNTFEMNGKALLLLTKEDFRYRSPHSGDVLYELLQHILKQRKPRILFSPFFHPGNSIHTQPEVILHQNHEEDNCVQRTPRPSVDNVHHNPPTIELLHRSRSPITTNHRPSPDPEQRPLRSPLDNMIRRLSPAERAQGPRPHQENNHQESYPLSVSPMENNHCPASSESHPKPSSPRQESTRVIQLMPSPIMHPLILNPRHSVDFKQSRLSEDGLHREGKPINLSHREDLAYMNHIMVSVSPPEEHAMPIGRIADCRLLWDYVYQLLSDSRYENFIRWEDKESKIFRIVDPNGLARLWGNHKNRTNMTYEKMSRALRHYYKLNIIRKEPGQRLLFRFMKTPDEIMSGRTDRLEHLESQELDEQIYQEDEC

Chain of HSF1 (Q00613 whole entry): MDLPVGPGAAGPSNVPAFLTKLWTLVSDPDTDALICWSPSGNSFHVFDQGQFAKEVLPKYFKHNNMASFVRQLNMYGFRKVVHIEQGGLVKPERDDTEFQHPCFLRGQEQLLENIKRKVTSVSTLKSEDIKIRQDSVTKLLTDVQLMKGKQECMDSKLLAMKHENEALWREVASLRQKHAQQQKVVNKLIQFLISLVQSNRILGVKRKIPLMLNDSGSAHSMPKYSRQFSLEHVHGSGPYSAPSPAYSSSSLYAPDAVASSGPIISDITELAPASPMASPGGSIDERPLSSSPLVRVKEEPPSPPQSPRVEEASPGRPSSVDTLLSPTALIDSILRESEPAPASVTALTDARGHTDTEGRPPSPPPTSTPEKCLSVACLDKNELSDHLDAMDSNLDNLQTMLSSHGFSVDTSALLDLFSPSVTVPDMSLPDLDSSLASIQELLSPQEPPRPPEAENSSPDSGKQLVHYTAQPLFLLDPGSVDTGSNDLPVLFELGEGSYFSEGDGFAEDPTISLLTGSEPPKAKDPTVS
Chain of ETV1 (P50549 whole entry): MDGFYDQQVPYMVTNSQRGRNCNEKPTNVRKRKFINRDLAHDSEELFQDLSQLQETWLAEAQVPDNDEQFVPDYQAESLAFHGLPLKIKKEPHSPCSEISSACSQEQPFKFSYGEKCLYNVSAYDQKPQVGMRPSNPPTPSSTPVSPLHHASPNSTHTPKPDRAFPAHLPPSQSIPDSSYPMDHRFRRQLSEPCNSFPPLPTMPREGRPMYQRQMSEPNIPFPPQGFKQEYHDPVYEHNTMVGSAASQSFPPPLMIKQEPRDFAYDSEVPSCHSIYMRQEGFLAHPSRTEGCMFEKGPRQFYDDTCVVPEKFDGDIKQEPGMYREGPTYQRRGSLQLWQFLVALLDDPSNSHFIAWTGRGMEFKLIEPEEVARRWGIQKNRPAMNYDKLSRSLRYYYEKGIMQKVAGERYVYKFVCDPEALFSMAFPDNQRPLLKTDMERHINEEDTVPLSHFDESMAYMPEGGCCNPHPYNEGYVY
Chain of ELF4 (Q99607 whole entry): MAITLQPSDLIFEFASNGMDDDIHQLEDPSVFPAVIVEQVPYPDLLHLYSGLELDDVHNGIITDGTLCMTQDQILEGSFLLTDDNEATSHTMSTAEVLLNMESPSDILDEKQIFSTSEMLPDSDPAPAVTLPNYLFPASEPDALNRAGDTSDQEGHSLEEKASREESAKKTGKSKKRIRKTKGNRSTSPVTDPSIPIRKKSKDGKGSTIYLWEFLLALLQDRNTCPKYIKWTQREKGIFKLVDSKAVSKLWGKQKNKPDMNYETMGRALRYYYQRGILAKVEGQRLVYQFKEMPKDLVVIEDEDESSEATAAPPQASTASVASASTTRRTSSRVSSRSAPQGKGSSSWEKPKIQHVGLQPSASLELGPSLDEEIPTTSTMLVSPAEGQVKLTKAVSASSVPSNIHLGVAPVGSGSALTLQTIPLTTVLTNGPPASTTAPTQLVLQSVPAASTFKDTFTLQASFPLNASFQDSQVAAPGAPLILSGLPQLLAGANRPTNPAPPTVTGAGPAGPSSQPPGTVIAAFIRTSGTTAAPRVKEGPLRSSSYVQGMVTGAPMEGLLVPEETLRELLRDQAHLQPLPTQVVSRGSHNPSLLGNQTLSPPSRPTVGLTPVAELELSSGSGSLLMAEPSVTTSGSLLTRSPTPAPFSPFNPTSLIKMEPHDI
Chain of ETV5 (P41161 whole entry): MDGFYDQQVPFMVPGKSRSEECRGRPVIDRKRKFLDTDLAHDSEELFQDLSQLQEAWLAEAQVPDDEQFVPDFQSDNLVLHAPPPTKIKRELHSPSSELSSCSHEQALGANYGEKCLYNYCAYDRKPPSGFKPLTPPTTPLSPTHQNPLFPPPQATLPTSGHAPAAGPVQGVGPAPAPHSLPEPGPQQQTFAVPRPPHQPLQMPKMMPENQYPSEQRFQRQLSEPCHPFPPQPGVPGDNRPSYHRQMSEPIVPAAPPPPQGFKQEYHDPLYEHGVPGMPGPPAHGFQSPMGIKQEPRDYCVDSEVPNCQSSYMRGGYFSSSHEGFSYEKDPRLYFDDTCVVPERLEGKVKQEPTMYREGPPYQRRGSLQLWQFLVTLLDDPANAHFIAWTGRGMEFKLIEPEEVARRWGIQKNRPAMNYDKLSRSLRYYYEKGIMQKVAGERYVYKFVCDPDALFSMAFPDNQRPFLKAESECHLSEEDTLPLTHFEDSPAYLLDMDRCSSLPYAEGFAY
Chain of CRX (O43186 whole entry): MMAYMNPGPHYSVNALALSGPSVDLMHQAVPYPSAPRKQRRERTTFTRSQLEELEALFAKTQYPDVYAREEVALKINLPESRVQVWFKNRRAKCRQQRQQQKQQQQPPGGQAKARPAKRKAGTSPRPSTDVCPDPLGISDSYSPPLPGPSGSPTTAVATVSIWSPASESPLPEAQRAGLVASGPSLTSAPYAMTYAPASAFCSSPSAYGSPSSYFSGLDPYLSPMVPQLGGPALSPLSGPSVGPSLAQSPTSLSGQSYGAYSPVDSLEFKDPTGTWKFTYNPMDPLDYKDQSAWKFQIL

Consider TTTGAA, for which the binding signal was 1.13 fold enrichment (6-mer frequency, TF over GST control) with FEV; 1.26 fold enrichment (6-mer frequency, TF over GST control) in the assay with ETV5; 1.24 fold enrichment (6-mer frequency, TF over GST control) with HSF1; 1.24 fold enrichment (6-mer frequency, TF over GST control) in the assay with SPIC; 1.32 fold enrichment (6-mer frequency, TF over GST control) with ELF4; 1.34 fold enrichment (6-mer frequency, TF over GST control) with ELK4. For the same sequence, the binding signal is 1.38 fold enrichment (6-mer frequency, TF over GST control) in the assay with ETV2; 1.3 fold enrichment (6-mer frequency, TF over GST control) in the assay with ELF3; 1.28 fold enrichment (6-mer frequency, TF over GST control) in the assay with CRX; 1.19 fold enrichment (6-mer frequency, TF over GST control) with ETV1; 1.11 fold enrichment (6-mer frequency, TF over GST control) with ERF; 1.19 fold enrichment (6-mer frequency, TF over GST control) with ETV3L. In addition, the binding signal was 1.23 fold enrichment (6-mer frequency, TF over GST control) with ETS2; 1.15 fold enrichment (6-mer frequency, TF over GST control) with SPDEF; 1.17 fold enrichment (6-mer frequency, TF over GST control) in the assay with ETV7; 1.1 fold enrichment (6-mer frequency, TF over GST control) with ELF5; 1.22 fold enrichment (6-mer frequency, TF over GST control) with ETV3; 1.23 fold enrichment (6-mer frequency, TF over GST control) with ETV6.
